Bioassay records from PubChem.
MITF TRPM1 inh – inhibitors of MITF-driven TRPM1 promoter in melanoma cells. SK-MEL-5 TRPM1 promoter luciferase, 24 h. AID 488899. inhibition, % at 12.5 µM. 330,000 compounds, 0.83% hits;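 active = mean inhibition across replicates of 60% or more, whatever share of single replicates reaches that level; inconclusive = some that reach 60%, reason not given; inactive = mean inhibition across replicates below 60%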
Shn3 3UTR inh – Schnurri-3 reporter inhibition in Clone20 osteoblasts. Clone20 osteoblast Shn3 3'UTR firefly luciferase, 24 h. inhibition, % at 12.5 µM. 360,000 compounds, 0.52% hits. AID 588674;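 active = mean inhibition of at least 75% with every replicate also reaching 75%; inconclusive = mean inhibition at least 75% but some replicate below; inactive = mean inhibition below 75%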;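 also: 0% = median of neutral control wells and 100% = pilot-screen positive control compound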
CF NFkB inh – cystic fibrosis NF-kB activation inhibition | inhibition, % at 5 µM | 360,000 compounds, 0.86% hits | KKLEB NF-kB-GFP reporter, PAF-induced, GFP fluorescence overnight;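 active = at least 50% inhibition at 5 µM, scaled per plate between neutral and stimulator controls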;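 also: PAF is a Pseudomonas aeruginosa culture filtrate used as stimulus; plate controls were PAF-stimulated DMSO wells for no effect and unstimulated DMSO wells for full effect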
Peg3 prom inh – reduces Peg3 promoter-driven luciferase expression in HeLa | HeLa PEG-Prom luciferase reporter, luminescence, overnight | inhibition, % at 20 µM | 360,000 compounds, 1.7% hits;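 active = inhibition of at least 50% at 20 µM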
KKLEB tox – reduces viability of KKLEB cystic fibrosis airway cells; KKLEB CF airway cells viability, ATPlite luminescence, overnight; active compounds read low; cells stimulated with P. aeruginosa culture filtrate; activity change (cytotoxicity), % at 5 µM; 360,000 compounds, 0.36% hits; AID 602141;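 active = corrected activity change at or below -50% at 5 µM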
HIF-2a block – HIF-2a inhibition | inhibition, % at 18.8 µM | 786-0 RCC cells HIF-2a reporter, luciferase luminescence, overnight | 360,000 compounds, 0.72% hits;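 active = inhibition of the luminescence signal of 40% or more relative to plate controls, in a single-dose primary screen at 18.75 µM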
Numbers without * were called inactive; ? = inconclusive; / = not tested or not shown. Sampled rows, rich in hits. Any-hit rate of the full collection: about 2.8%.

SMILES	MITF TRPM1 inh	Shn3 3UTR inh	CF NFkB inh	Peg3 prom inh	KKLEB tox	HIF-2a block
CC(=O)Nc1cccc(OCC(O)Cn2c(C)nc3ccccc32)c1 (stereo not given)	3	4	-2	11	-7	17
Cc1c(C(=O)N2CCN(Cc3ccc4c(c3)OCO4)CC2)sc2ncnc(N3CCN(c4ccccc4)CC3)c12	15	47	-24	58*	9	-3
Cc1cc(C)n(S(=O)(=O)c2ccc3oc(=O)ccc3c2)n1	0	-5	5	-4	10	10
Cc1cc(C)cc(NC(=O)/C=C/c2ccc([N+](=O)[O-])s2)c1	11	-17	-13	-23	-7	-18
N#C/C(=C\c1ccc([N+](=O)[O-])o1)C(=O)Nc1ccc(F)cc1	33	0	4	53*	4	-33
COc1ccc2nc(NC(=O)c3cccc(-c4cc5ccccc5oc4=O)c3)sc2c1	2	-22	60*	99*	-54*	-95
Nc1nc(N)c2cc(S(=O)(=O)c3ccc4ccccc4c3)ccc2n1	/	85*	31	14	-24	25
C=C1C(=O)O[C@H]2[C@H]1[C@H](OC(=O)/C(C)=C\C)C[C@]1(CO1)[C@@H]1[C@H](OC(C)=O)C=C(C)[C@]21O	3	-22	-2	14	15	4
CCn1nc([N+](=O)[O-])c(C(C#N)c2nc3ccccc3n2C)c(Cl)c1=O (stereo not given)	-25	18	43	26	-17	27
Cc1ccc2nsnc2c1NC(=O)c1ccc(-c2cc(Cl)ccc2Cl)o1	72*	63	10	101*	-4	31
O=C(CNc1cccc([N+](=O)[O-])c1)N/N=C/c1ccc([N+](=O)[O-])o1	78*	17	-24	14	9	-23
CCC(C)(C)NC(=O)c1ccc(Sc2nncn2C)c([N+](=O)[O-])c1	8	9	14	5	-13	13
Cc1ccc(C2OC(=O)C=C2c2ccccc2)cc1 (stereo not given)	1	15	9	7	4	5
COc1cc2c3nnc(-c4ccc(F)cc4)c-3cn(Cc3ccc(F)cc3)c2cc1OC	73*	-13	-201	98*	-21	0
O=C(Nc1cnn(C23CC4CC(CC(C4)C2)C3)c1)c1cnn2c(C(F)(F)F)cc(-c3ccco3)nc12	75*	14	16	71*	-25	2
CCOC(=O)N=Nc1c2ccccc2c2nc3no[nH]c3nc12	103*	100*	95*	108*	-65*	-38
O=C(COC(=O)Cn1nnc2ccccc21)Nc1ccccc1Br	-11	11	5	6	-2	13
CC[C@H](C)[C@@H](CN[C@H](C)CNC)NCCC(c1ccccc1)c1ccccc1	90*	4	20	98*	-11	-3
Oc1ccc(N=Nc2ccccc2)cc1	-121	-36	15	-354	-6	-313
O=C(NC12CC3CC(CC(C3)C1)C2)N1CCN(C(=O)c2ccco2)CC1	-3	-3	15	-18	1	-34
COc1ccc2[nH]c(=O)c(CN(Cc3cccs3)S(=O)(=O)c3cccc4nsnc34)cc2c1	11	56	98*	66*	-53*	-25
CCOC(=O)C1CCN(C(=O)c2sc3nc(C)nc(N4CCC(C)CC4)c3c2C)CC1	0	88*	23	9	-10	23
Cc1ccc(NC(=O)Cn2c(O)c(N=NC(=O)c3cc4ccccc4cc3O)c3ccccc32)cc1	40	67	20	97*	-35	-46
O=C1N(c2ccccc2C(F)(F)F)O[C@@]1(c1ccccc1)C1CCCC1	4	-10	29	70*	-2	22
O=C(COC(=O)/C=C/c1ccccc1[N+](=O)[O-])NCC(F)(F)F	23	-9	0	4	-3	1
SMILES	MITF TRPM1 inh	Shn3 3UTR inh	CF NFkB inh	Peg3 prom inh	KKLEB tox	HIF-2a block
O=[N+]([O-])c1cccc(-c2csc(N/N=C/c3cccc(O)c3)n2)c1	-33	-22	40	102*	11	-275
c1cncc(CN2CCN(c3cc(-c4cnc5ccccc5c4)nc4ccnn34)CC2)c1	/	-4	2	-3	2	-15
S=C(Nc1ccccc1)Nc1ccc2cn[nH]c2c1	-39	-68	35	-288	-16	-273
COC(=O)/C=C/S(=O)(=O)c1ccc(NC(C)=O)cc1	21	93*	91*	105*	-22	13
COc1ccccc1NC1=C(N2CCCCC2)C(=O)c2ccccc2C1=O	19	5	0	64*	-6	-18
O=C(N/N=C/c1ccc(N2CCOCC2)cc1)c1ccccc1OCCOc1ccccc1	12	4	11	62*	-13	-3
Cc1cc(OCC(=O)OCC(=O)Nc2ccc(Cl)cn2)ccc1Cl	4	-5	5	4	-9	10
CCc1ccc(CN(C)C(=O)c2cc(COc3ccc(OC)cc3Cl)on2)nc1	-53	-58	5	-248	-4	-231
COc1ccc(C(=O)/C=C/c2ccc(N(C)C)cc2)c(OC)c1	-14	-5	-18	-43	-20	-171
CCOC(=O)C1(CCOc2ccccc2)CCN(Cc2ccc(OC)c(COC)c2)CC1	21	88*	-10	11	0	20
CC1Cc2ccccc2N1C(=O)COC(=O)c1c2c(nc3ccccc13)CCCCC2 (stereo not given)	-2	10	43	51*	-6	-25
Cc1cc(-c2ccccc2)n2nc(N)nc2n1	-8	0	18	3	-7	5
COc1ccc(CNC[C@H]2O[C@@H](n3ccc(=O)[nH]c3=O)[C@H](O)[C@@H]2O)cc1	/	13	-7	13	-6	13
CCCN1CCc2c(sc(NC(=O)c3ccc(S(=O)(=O)N(C)c4ccccc4)cc3)c2C(N)=O)C1	-4	26	-20	-2	-26	4
CC(Nc1c([N+](=O)[O-])c(=O)oc2ccccc12)C(Cl)c1ccccc1 (stereo not given)	38	5	-8	50*	4	25
CCN1Cc2c(/C=C/c3ccccc3)nc3ccc(OC)cc3c2N(c2cccc(Cl)c2)C1	50	57	-7	101*	-17	17
CC1CC(C)(C)NC(=S)O1 (stereo not given)	-1	20	-18	-2	3	2
O=C(Nc1ccc(N2CCCCC2)cc1)c1ccc([N+](=O)[O-])o1	52	71	96*	106*	-37	34
Cc1ccc2c(c1)c1c3n2CCN(C(=O)CCl)C3CCC1 (stereo not given)	20	-12	20	56*	-26	-25
CCCCCc1cc(=O)oc2c(C(CCN3CCCC(C)C3)c3ccc(N(C)C)cc3)c(OC)cc(OC)c12 (stereo not given)	38	28	26	94*	-7	-7
CC1(C(=O)NS(=O)(=O)Cc2ccccc2)CCN1C(=O)C1(c2ccc(Cl)cc2)CCC1 (stereo not given)	/	10	-6	0	2	0
CC(Oc1cccc(Cl)c1)C(=O)Nc1nc(-c2ccccn2)cs1 (stereo not given)	64*	45	-22	29	9	13
O=C(O)c1ccc(C(=O)Nc2ccc(F)cc2)cc1	106*	8	-16	8	-6	1
